PubChem BioAssay (NCATS)
Values joined by “and” are separate entries in the source; they are usually repeats but may differ in a detail not shown here. Equal entries are not always repeated. Inconclusive results are not listed. Active and inactive are the calls of the source. Calls come from the whole dose curve; as a rule, active = well fitted curve in the direction sought with a large enough effect; inconclusive = small, poorly fitted or top-dose-only effect, or another doubt; inactive = no such curve, though single readings can be large; an effect the other way counts as inactive or inconclusive.

Tests used:
[1] = P-glycoprotein substrates identified in KB-8-5-11 adenocarcinoma cell line, qHTS therapeutic library screen (AID 1346987); note: nearly all actives have a fitted effect of over 65% in size
Procedure, shortened: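 P-gp-mediated resistance screen: KB-8-5-11 cells treated 72 h with compounds in dose-response. CellTiter-Glo viability.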

[2] = NS1 protein of Zika virus - qHTS assay to identify small molecule inhibitors in human HEK 293 cells (AID 1347053); note: nearly all actives have a fitted effect of over 55% in size
Procedure, shortened: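 HEK 293; 20 h pre-culture, 37 C/5% CO2; cpd 1 h pre-infection; ZIKV MR766, MOI = 0.5, 24 h, 37 C; TR-FRET NS1 readout (two anti-NS1 Abs); norm. to no-virus vs infected.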

[3] = qHTS of pediatric cancer cell lines to identify multiple opportunities for drug repurposing: Primary screen for TC32 cells (AID 1347089); note: nearly all actives have a fitted effect of over 60% in size
Procedure, shortened: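 Luminescent CellTiter-Glo read-out of metabolically active TC32 cells after 48 h compound exposure. Primary: MIPE 11-point, 0.78 nM–46 µM; NPC 8-point, 0.59 nM–46 µM. Confirmatory: 11-point dilutions.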

[4] = qHTS of pediatric cancer cell lines to identify multiple opportunities for drug repurposing: Primary screen for DAOY cells (AID 1347090); note: nearly all actives have a fitted effect of over 55% in size
Procedure, shortened: (§1)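 Eight- or eleven-point concentration series, 48 h treatment at 37 degrees C in growth media; readout CellTiter-Glo luminescence. Potency and efficacy were taken from the concentration-response curves.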

[5] = qHTS of pediatric cancer cell lines to identify multiple opportunities for drug repurposing: Primary screen for SJ-GBM2 cells (AID 1347091)
Procedure, shortened: as §1

Measured: Potency
Potency is the fitted concentration of half-maximal effect.

CCOC(=O)N1CCN([N+]([O-])=NOc2ccc([N+](=O)[O-])cc2[N+](=O)[O-])CC1
active: [4] 18700 nM
inactive: [1] | [2] | [3]

Cc1coc2c1C(=O)C(=O)c1c-2ccc2c(C)cccc12
not listed: [5]
inactive: all other assays above

CC(=O)OC[C@@H]1O[C@@H](n2ccc(=O)[nH]c2=O)[C@H](OC(C)=O)[C@H]1OC(C)=O
inactive: all assays above

OC[C@@H](O)[C@@H](O)[C@H](O)[C@@H](O)CO
not listed: [5]
inactive: all other assays above

CCC(C=C[C@@H]1OC(=O)C=C[C@H]1C)=C[C@H](C)CC=CC(C)=C[C@@H](C)C(=O)[C@@H](C)[C@H](O)[C@@H](C)CC(C)=CC(=O)O
active: [1] 196 nM | [2] 124 nM | [3] 77.7 nM | [4] 78.2 nM

OC[C@H]1OC(O)C[C@@H](O)[C@H]1O (stereo partly drawn)
not listed: [5]
inactive: all other assays above

CCOC(=O)C1=C(C)NC(=S)NC1c1cccc(O)c1 (stereo not drawn)
active: [1] 4180 nM | [2] 332 nM | [3] 1310 nM | [4] 469 nM

Cc1cnc(Nc2ccc(CN3CCOCC3)cc2)nc1Nc1cccc(S(=O)(=O)NC(C)(C)C)c1
active: [1] 3.32 µM and 1.84 µM | [2] 33200 nM | [3] 9300 nM | [4] 4690 nM | [5] 2960 nM

C[C@H]1C[C@H]2[C@@H]3CCC4=CC(=O)C=C[C@]4(C)[C@@H]3C(=O)C[C@]2(C)[C@@]1(O)C(=O)CO
inactive: all assays above

c1coc(CNc2ncnc3nc[nH]c23)c1
not listed: [5]
inactive: all other assays above

C=CC(=O)Nc1ccc2ncnc(Nc3ccc(OCc4cccc(F)c4)c(Cl)c3)c2c1
active: [1] 23.5 µM and 16.4 µM | [2] 10500 nM | [3] 4660 nM | [4] 46.9 nM

CCn1c(=O)c2c(nc(C=Cc3ccc(OC)c(OC)c3)n2C)n(CC)c1=O
not listed: [5]
inactive: all other assays above

CS[C@H]1SC[C@@H]2C(=O)N(C)[C@H](C(C)C)C(=O)OC[C@H](NC(=O)c3cnc4ccccc4n3)C(=O)N[C@H](C)C(=O)N(C)[C@@H]1C(=O)N(C)[C@H](C(C)C)C(=O)OC[C@H](NC(=O)c1cnc3ccccc3n1)C(=O)N[C@H](C)C(=O)N2C
active: [1] 590 nM | [2] 16.6 nM | [3] 9.3 nM | [4] 7.4 nM

CCCCCCCCCCCCc1ccc(S(=O)(=O)Nc2nncs2)cc1
not listed: [5]
inactive: all other assays above

Cn1cnc2c(F)c(Nc3ccc(Br)cc3F)c(C(=O)NOCCO)cc21
inactive: all assays above

COc1ccnc2[nH]cc(C(=O)C(=O)N3CCN(C(=O)c4ccccc4)C[C@@H]3C)c12
inactive: all assays above

CCCCOc1ccc(C(=O)Nc2ccc(F)cc2F)cc1
inactive: all assays above

O=C1NC(O)CCN1[C@@H]1O[C@H](CO)[C@H](O)[C@H]1O (stereo partly drawn)
not listed: [5]
inactive: all other assays above

OCc1ccccc1O[C@@H]1O[C@H](CO)[C@H](O)[C@H](O)[C@H]1O
inactive: all assays above

CC(Cc1ccc(O)c(O)c1)(NN)C(=O)O (stereo not drawn)
not listed: [5]
inactive: all other assays above

CC(=O)[C@]1(O)Cc2c(O)c3c(c(O)c2[C@@H](O[C@H]2C[C@H](N)[C@@H](O)[C@H](C)O2)C1)C(=O)c1ccccc1C3=O
active: [1] 833 nM | [2] 1050 nM | [3] 587 nM | [4] 935 nM

OCC(O)C(O)C(O)CO (stereo not drawn)
not listed: [5]
inactive: all other assays above

O=S(=O)(O)CCSSCCS(=O)(=O)O
inactive: all assays above

CC1(C)CC(O)CC(C)(C)N1[O]
not listed: [5]
inactive: all other assays above

N#CC(=C(N)Sc1ccc(N)cc1)c1ccccc1C(F)(F)F
inactive: all assays above

O=c1ccn([C@@H]2O[C@H](CO)[C@H](O)[C@@H]2F)c(=O)[nH]1
inactive: all assays above

CC(C=CC=C(C)C=CC1=C(C)CCCC1(C)C)=CC=CC=C(C)C=CC=C(C)C=CC1=C(C)CCCC1(C)C
inactive: [1] | [2] | [3]
active: [4] 18700 nM

COc1cc(OC)cc(-c2ccc3ncc4ccc(=O)n(-c5ccc(N6CCNCC6)c(C(F)(F)F)c5)c4c3c2)c1
active: [1] 7430 nM | [2] 11800 nM | [3] 18600 nM | [4] 2960 nM | [5] 4180 nM

N[C@H]1CN(c2c(F)cc3c(=O)c(C(=O)O)cn(C4C[C@@H]4F)c3c2Cl)CC12CC2 (stereo partly drawn)
inactive: all assays above

NC[C@H]1O[C@H](O[C@H]2[C@@H](O)[C@@H](O[C@H]3O[C@H](CO)[C@@H](O)[C@H](N)[C@@H]3O)[C@H](N)C[C@@H]2N)[C@H](N)C[C@H]1O
inactive: all assays above

C=C1C(=CC=C2CCC[C@]3(C)[C@@H]([C@H](C)CCCC(C)(C)O)CC[C@@H]23)C[C@@H](O)C[C@@H]1O
inactive: [1] | [2]
active: [3] 16500 nM | [4] 4690 nM | [5] 13200 nM

C=C[C@@H]1CN2CCC1C[C@H]2[C@H](O)c1ccnc2ccc(OC)cc12 (stereo partly drawn)
inactive: all assays above

CC1(C)[C@H](O[C@H]2O[C@H](C(=O)O)[C@@H](O)[C@H](O)[C@H]2O[C@@H]2O[C@H](C(=O)O)[C@@H](O)[C@H](O)[C@H]2O)CC[C@@]2(C)[C@H]1CC[C@]1(C)[C@H]2C(=O)C=C2[C@H]3C[C@@](C)(C(=O)O)CC[C@]3(C)CC[C@]21C
inactive: all assays above

Cn1cc(-c2ccc3ncc(Cc4ccc5ncccc5c4)n3n2)cn1
active: [5] 9.3 nM
inactive: all other assays above

CNC(=O)Nc1ccc(-c2nc(N3CC4CCC(C3)O4)c3cnn(C4CCC5(CC4)OCCO5)c3n2)cc1
active: [1] 14.8 nM and 184 nM | [2] 16600 nM | [3] 26.2 nM | [4] 29.6 nM | [5] 29.6 nM

Cc1ccc2nc(NCCN)c3ncc(C)n3c2c1
active: [1] 4.18 µM and 6.51 µM | [2] 26400 nM | [3] 23400 nM | [4] 14800 nM | [5] 11800 nM

COC(=O)[C@@H]1CC2=CC(=O)CC[C@]2(C)[C@@]23O[C@@H]2C[C@@]2(C)[C@H](CC[C@@]24CCC(=O)O4)[C@@H]13
inactive: all assays above

NC(=O)c1ncn([C@@H]2O[C@H](CO)[C@@H](O)[C@@H]2O)c1O
inactive: all assays above

O=C(O)[C@H](CC(=O)N1C[C@@H]2CCCC[C@H]2C1)Cc1ccccc1
inactive: all assays above

COC1=C(OC)C(=O)C(CC=C(C)CCC=C(C)CCC=C(C)CCC=C(C)CCC=C(C)CCC=C(C)CCC=C(C)CCC=C(C)CCC=C(C)CCC=C(C)C)=C(C)C1=O
inactive: all assays above

C[C@]12C=CC(=O)N[C@@H]1CC[C@H]1[C@H]3CC[C@@H](C(=O)Nc4cc(C(F)(F)F)ccc4C(F)(F)F)[C@@]3(C)CC[C@@H]12
active: [5] 14800 nM
inactive: all other assays above

C[C@H](NCc1ccc2c(c1)nc(NC(=O)c1ccc(-c3cn[nH]c3)s1)n2CCc1ccccc1)C(C)(C)C
active: [1] 2350 nM | [2] 8330 nM | [3] 9300 nM | [4] 2960 nM | [5] 1050 nM

N#Cc1c(NC(=O)c2cccc3ccccc23)sc2c1CCCC2
active: [1] 418 nM and 291 nM | [2] 10500 nM | [3] 1040 nM | [4] 296 nM | [5] 332 nM

Oc1cc2c(cc1O)C1c3ccc(O)c(O)c3OCC1(O)C2 (stereo not drawn)
inactive: all assays above

O=C(O)C[C@H](O)C[C@H](O)C=Cc1c(C2CC2)nc2ccccc2c1-c1ccc(F)cc1
inactive: [2]
active: [1] 7430 nM | [3] 11700 nM | [4] 1180 nM | [5] 11800 nM

N#CNC(=NCCCCCCOc1ccc(Cl)cc1)Nc1ccncc1
inactive: [2]
active: [1] 4.2 nM | [3] 3.3 nM | [4] 14800 nM | [5] 1 nM

CC(C)(O)[C@H]1CC[C@@](C)([C@H]2[C@@H](O)C[C@@]3(C)[C@@H]4C[C@H](O[C@@H]5O[C@H](CO)[C@@H](O)[C@H](O)[C@@H]5O)[C@H]5C(C)(C)[C@@H](O[C@@H]6OC[C@@H](O)[C@H](O)[C@@H]6O)CC[C@@]56C[C@@]46CC[C@]23C)O1
inactive: all assays above

CC(C(C)N1CC(=O)NC(=O)C1)N1CC(=O)NC(=O)C1 (stereo not drawn)
active: [5] 743 nM
inactive: all other assays above

O=C(CN1C(=O)C2(CCCC2)NC[C@H]1c1cc(F)cc(F)c1)Nc1ccc2c(c1)C[C@@]1(C2)C(=O)Nc2ncccc21
inactive: all assays above
